# ChEMBL document CHEMBL2218924, “A broad activity screen in support of a chemogenomic map for kinase signalling research and drug discovery” (Biochem J, 2013)
# How the values were obtained:
# [1] = biological target: T1, Ephrin type-A receptor 3 (Homo sapiens) (UniProt P29320); details: at 10 µM
# T1 sequence (whole entry): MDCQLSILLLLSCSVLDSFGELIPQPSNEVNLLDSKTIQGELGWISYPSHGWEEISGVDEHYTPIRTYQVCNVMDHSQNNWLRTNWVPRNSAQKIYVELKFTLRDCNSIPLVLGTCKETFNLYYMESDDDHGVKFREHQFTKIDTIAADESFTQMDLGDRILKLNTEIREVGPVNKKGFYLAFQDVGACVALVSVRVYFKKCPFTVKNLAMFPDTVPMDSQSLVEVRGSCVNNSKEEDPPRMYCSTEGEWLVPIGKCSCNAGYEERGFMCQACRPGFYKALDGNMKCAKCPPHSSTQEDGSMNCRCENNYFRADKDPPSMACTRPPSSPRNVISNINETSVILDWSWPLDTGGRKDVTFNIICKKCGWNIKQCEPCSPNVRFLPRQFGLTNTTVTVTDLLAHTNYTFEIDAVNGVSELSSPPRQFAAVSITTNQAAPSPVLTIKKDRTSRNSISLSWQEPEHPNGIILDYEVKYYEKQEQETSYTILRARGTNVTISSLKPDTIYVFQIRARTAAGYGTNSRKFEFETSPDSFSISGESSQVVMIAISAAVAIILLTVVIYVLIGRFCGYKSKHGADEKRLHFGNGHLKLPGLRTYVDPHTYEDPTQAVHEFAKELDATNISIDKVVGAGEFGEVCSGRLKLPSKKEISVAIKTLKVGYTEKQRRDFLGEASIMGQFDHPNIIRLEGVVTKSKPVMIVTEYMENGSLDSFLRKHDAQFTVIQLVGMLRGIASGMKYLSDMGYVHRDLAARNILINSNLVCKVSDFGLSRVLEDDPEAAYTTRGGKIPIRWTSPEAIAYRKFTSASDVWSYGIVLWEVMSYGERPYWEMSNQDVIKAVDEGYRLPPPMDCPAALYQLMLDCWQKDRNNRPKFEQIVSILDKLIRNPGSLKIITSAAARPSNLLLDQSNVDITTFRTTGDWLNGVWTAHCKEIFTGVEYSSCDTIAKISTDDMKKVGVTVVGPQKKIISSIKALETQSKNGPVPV
# [2] = biological target: Ephrin type-A receptor 4 (Homo sapiens) (UniProt P54764); details: at 1 µM
# [3] = biological target: Ephrin type-A receptor 4 (Homo sapiens) (UniProt P54764); details: at 10 µM
# [4] = biological target: Ephrin type-A receptor 5 (Homo sapiens) (UniProt P54756); details: at 1 µM
# [5] = biological target: Ephrin type-A receptor 5 (Homo sapiens) (UniProt P54756); details: at 10 µM
# [6] = biological target: Ephrin type-A receptor 7 (Homo sapiens) (UniProt Q15375); details: at 1 µM
# [7] = biological target: Ephrin type-A receptor 7 (Homo sapiens) (UniProt Q15375); details: at 10 µM
# [8] = biological target: T2, Ephrin type-A receptor 8 (Homo sapiens) (UniProt P29322); details: at 1 µM
# T2 sequence (whole entry): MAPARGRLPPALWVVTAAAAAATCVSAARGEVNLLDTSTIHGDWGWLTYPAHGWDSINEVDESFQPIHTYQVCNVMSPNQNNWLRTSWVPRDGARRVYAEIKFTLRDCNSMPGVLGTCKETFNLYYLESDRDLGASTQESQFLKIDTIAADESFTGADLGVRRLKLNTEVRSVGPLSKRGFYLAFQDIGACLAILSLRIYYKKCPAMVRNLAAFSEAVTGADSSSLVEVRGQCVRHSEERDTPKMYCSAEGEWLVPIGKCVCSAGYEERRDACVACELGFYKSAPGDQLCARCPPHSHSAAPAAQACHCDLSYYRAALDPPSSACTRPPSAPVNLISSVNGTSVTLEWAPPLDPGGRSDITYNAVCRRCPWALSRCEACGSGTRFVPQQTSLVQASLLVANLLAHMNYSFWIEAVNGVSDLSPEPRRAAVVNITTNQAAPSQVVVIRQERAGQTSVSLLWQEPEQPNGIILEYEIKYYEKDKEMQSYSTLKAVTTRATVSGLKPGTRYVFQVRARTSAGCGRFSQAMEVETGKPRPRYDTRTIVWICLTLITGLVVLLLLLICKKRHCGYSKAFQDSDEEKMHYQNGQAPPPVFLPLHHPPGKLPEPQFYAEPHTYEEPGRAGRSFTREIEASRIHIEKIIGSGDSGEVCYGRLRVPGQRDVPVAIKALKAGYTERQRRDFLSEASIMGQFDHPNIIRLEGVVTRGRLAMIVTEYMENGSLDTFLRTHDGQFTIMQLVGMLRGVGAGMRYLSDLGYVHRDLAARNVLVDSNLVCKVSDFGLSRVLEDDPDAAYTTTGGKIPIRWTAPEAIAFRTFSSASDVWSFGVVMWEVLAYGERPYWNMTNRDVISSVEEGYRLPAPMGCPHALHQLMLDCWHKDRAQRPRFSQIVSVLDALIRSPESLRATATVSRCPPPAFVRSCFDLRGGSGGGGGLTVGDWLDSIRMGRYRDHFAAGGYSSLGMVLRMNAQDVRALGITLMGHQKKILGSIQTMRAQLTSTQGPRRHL
# [9] = biological target: T2, Ephrin type-A receptor 8 (Homo sapiens); details: at 10 µM
# [10] = biological target: T3, Ephrin type-B receptor 1 (Homo sapiens) (UniProt P54762); details: at 1 µM
# T3 sequence (whole entry): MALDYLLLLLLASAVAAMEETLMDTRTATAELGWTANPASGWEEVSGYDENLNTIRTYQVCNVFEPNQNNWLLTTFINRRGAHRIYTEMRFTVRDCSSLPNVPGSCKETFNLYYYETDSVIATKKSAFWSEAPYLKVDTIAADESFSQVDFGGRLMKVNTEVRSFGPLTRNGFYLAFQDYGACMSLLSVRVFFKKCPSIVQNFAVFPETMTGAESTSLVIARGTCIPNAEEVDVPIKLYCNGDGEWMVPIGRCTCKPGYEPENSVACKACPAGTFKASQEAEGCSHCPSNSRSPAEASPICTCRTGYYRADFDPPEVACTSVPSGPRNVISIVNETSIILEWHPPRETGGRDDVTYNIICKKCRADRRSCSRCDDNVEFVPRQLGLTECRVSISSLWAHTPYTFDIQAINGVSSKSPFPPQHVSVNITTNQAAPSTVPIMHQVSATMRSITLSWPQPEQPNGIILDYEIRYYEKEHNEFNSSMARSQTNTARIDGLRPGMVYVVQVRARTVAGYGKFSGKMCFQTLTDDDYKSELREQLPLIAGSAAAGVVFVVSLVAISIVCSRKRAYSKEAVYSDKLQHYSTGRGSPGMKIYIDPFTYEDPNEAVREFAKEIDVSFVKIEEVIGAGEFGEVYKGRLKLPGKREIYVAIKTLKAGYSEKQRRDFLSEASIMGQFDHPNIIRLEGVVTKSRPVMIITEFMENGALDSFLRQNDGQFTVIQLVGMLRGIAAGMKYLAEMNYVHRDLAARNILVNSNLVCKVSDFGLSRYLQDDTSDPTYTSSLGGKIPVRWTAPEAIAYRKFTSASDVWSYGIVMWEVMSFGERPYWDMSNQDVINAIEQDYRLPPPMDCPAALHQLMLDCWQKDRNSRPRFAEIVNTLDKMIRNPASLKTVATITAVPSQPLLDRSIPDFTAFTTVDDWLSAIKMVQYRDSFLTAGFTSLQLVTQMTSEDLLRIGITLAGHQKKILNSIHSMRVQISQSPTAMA
# Sequence of Ephrin type-A receptor 7 (Homo sapiens) (Q15375 28-998 limits assumed): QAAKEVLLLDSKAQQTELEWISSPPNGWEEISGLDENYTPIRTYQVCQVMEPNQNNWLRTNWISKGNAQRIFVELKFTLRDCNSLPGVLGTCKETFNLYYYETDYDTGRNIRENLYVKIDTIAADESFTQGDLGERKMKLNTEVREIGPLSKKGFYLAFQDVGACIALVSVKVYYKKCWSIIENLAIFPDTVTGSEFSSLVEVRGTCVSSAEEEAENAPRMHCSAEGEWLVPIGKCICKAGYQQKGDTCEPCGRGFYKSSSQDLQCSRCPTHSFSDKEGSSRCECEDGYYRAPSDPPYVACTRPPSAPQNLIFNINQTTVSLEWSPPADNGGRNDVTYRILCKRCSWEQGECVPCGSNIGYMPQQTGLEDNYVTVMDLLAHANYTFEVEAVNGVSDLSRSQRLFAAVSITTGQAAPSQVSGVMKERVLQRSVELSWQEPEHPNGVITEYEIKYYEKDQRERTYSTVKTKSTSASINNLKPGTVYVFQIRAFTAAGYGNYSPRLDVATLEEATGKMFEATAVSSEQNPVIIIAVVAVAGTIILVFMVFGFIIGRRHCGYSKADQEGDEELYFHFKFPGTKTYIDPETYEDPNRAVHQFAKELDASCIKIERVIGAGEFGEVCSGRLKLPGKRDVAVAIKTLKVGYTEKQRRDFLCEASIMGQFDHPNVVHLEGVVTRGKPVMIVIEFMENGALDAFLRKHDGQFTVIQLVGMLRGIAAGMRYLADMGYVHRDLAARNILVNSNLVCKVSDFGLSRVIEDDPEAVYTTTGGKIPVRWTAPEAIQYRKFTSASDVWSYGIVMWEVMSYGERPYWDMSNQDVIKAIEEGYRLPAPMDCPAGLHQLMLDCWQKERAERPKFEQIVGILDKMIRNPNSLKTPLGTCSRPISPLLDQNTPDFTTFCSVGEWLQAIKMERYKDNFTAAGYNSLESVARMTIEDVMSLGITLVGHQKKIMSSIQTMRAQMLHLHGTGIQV
# Sequence of Ephrin type-A receptor 4 (Homo sapiens) (P54764 whole entry): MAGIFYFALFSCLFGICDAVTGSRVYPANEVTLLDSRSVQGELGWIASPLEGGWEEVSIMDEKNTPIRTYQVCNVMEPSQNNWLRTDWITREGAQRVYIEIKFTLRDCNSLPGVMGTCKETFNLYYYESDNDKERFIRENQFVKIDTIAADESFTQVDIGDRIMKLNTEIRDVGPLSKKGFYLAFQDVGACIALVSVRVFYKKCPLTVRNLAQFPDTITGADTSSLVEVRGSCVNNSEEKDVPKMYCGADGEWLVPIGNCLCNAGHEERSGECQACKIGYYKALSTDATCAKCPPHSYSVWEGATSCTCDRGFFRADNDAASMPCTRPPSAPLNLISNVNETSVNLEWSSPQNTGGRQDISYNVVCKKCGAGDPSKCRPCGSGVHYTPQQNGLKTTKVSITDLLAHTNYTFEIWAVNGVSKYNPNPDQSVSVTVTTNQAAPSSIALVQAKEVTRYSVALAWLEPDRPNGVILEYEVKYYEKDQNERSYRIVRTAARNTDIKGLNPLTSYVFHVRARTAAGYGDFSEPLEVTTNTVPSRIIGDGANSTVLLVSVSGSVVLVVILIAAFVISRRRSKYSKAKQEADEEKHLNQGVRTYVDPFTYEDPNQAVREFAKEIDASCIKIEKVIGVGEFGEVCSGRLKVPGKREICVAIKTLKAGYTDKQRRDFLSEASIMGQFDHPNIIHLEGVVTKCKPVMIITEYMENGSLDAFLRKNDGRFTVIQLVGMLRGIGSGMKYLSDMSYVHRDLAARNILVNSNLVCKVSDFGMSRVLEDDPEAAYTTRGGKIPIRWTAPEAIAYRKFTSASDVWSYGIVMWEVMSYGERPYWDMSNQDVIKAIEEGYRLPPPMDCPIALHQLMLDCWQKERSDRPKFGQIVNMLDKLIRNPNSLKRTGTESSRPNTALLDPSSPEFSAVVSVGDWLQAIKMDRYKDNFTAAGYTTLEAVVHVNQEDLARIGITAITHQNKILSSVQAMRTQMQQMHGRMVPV
# Sequence of Ephrin type-A receptor 5 (Homo sapiens) (P54756 whole entry): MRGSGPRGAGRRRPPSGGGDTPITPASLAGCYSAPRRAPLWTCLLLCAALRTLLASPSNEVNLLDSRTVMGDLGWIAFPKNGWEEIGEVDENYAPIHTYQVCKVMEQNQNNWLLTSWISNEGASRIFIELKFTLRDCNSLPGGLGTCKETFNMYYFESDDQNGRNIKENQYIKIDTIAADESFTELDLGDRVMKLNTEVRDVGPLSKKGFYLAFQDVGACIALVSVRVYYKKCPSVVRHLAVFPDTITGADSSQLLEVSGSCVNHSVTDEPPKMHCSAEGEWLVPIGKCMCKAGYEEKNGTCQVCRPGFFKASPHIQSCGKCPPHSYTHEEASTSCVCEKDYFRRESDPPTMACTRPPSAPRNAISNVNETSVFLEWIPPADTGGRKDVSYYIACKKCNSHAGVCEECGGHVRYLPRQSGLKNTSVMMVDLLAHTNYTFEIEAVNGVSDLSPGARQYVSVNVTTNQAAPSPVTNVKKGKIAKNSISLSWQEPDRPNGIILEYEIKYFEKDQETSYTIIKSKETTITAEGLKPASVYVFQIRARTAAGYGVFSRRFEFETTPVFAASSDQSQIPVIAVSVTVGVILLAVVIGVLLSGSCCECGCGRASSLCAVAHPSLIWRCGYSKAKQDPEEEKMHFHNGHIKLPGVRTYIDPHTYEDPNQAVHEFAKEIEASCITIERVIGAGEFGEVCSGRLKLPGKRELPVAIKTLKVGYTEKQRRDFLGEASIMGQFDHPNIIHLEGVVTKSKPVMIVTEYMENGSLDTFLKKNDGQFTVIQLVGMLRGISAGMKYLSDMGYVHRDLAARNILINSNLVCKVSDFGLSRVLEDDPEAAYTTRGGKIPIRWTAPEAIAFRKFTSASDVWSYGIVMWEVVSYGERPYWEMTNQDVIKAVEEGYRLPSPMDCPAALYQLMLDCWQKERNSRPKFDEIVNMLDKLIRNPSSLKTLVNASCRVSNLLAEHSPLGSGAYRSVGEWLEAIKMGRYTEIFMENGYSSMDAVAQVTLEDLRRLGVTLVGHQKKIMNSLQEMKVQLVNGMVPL
structure (smiles),measurement,setting,value
C[S+]([O-])c1ccc(-c2nc(-c3ccc(F)cc3)c(-c3ccncc3)[nH]2)cc1 (stereo not given),residual activity,[1],86%
same,residual activity,[2],110%
same,residual activity,[3],80%
same,residual activity,[4],96%
same,residual activity,[5],48%
same,residual activity,[6],102%
same,residual activity,[7],65%
same,residual activity,[8],91%
same,residual activity,[9],43%
same,residual activity,[10],106%
